Measurements reported in PubChem BioAssay (NCATS).
Results filed as inconclusive are left out. Active and inactive are the calls of the source. Calls come from the whole dose curve; as a rule, active = well fitted cell-killing curve with a large enough effect; inconclusive = small, poorly fitted or top-dose-only effect, or effect the other way; inactive = flat fitted curve, though single readings scatter.

What was measured:
Assay in all cases: Primary qHTS to identify gynecologic anti-cancer compounds using libraries of approved drugs and bioactive compounds (AID 1345084); note: nearly all actives have a fitted effect of over 55% in size
C33A = details: Gynecologic cancer cell panel viability, ATPlite luminescence, 48 h; series mostly up to 57.5 µM
Procedure, shortened: (§1)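 Cell viability after 48 h drug treatment, ATPlite luminescence readout; five doses.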

CASKI = details: Gynecologic cancer cell panel viability, ATPlite luminescence, 48 h; series mostly up to 57.5 µM
Procedure, shortened: as §1

Es-2 = details: Gynecologic cancer cell panel viability, ATPlite luminescence, 48 h; series mostly up to 57.5 µM
Procedure, shortened: as §1

HeLa = details: Gynecologic cancer cell panel viability, ATPlite luminescence, 48 h; series mostly up to 57.5 µM
Procedure, shortened: as §1

Hek293T = details: Gynecologic cancer cell panel viability, ATPlite luminescence, 48 h, control line for the selectivity index; series mostly up to 57.5 µM
Procedure, shortened: as §1

JEG-3 = details: Gynecologic cancer cell panel viability, ATPlite luminescence, 48 h; series mostly up to 57.5 µM
Procedure, shortened: as §1

OV90 = details: Gynecologic cancer cell panel viability, ATPlite luminescence, 48 h; series mostly up to 57.5 µM
Procedure, shortened: as §1

PA-1 = details: Gynecologic cancer cell panel viability, ATPlite luminescence, 48 h; series mostly up to 57.5 µM
Procedure, shortened: as §1

SKOV3 = details: Gynecologic cancer cell panel viability, ATPlite luminescence, 48 h; series mostly up to 57.5 µM
Procedure, shortened: as §1

Tov-21-G = details: Gynecologic cancer cell panel viability, ATPlite luminescence, 48 h; series mostly up to 57.5 µM
Procedure, shortened: as §1

Tov112D = details: Gynecologic cancer cell panel viability, ATPlite luminescence, 48 h; series mostly up to 57.5 µM
Procedure, shortened: as §1

CAOV3 = details: Gynecologic cancer cell panel viability, ATPlite luminescence, 48 h; series mostly up to 57.5 µM
Procedure, shortened: as §1
% is set by controls: 0 for no effect and ±100 for the full control effect.

CC(=O)O[C@@]1(C)[C@@H]2CC(=C(C)C)C(=O)C[C@@]2(C)CC[C@H]1OC(=O)C1(C)OC1C (some centres not stated)
inactive: Potency (C33A) | outcome (CASKI) | Potency (Es-2) | Potency (HeLa) | Potency (Hek293T) | Potency (JEG-3) | Potency (OV90) | Potency (PA-1) | Potency (SKOV3) | Potency (Tov-21-G) | Potency (Tov112D)

CC1(C)CC[C@]2(C(=O)O[C@@H]3O[C@H](CO)[C@@H](O)[C@H](O)[C@H]3O)CC[C@]3(C)C(=CCC4[C@@]5(C)CC[C@H](OC6OC(C(=O)O)C(OC7OC(CO)C(O)C(O)C7O)C(O)C6O)C(C)(C)C5CC[C@]43C)C2C1 (some centres not stated)
inactive: activity change, negative = cytotoxicity (C33A) 1.52% [at 11.6 µM] | activity change, negative = cytotoxicity (CASKI) 15.2% [at 11.6 µM] | activity change, negative = cytotoxicity (Es-2) 1.85% [at 11.6 µM] | activity change, negative = cytotoxicity (HeLa) 2.77% [at 11.6 µM] | activity change, negative = cytotoxicity (Hek293T) 10.4% [at 11.6 µM] | activity change, negative = cytotoxicity (JEG-3) 9.79% [at 11.6 µM] | activity change, negative = cytotoxicity (OV90) 8.01% [at 11.6 µM] | activity change, negative = cytotoxicity (PA-1) 3.63% [at 11.6 µM] | activity change, negative = cytotoxicity (SKOV3) 0% [at 11.6 µM] | activity change, negative = cytotoxicity (Tov-21-G) 2.32% [at 11.6 µM] | activity change, negative = cytotoxicity (Tov112D) 1.83% [at 11.6 µM]

CC(C)(O)C1CCC2(C)CCCC(C)(O)C2C1 (configuration not stated)
inactive: Potency (C33A) | outcome (CASKI) | Potency (Es-2) | Potency (HeLa) | Potency (Hek293T) | Potency (JEG-3) | Potency (OV90) | Potency (PA-1) | Potency (SKOV3) | Potency (Tov-21-G) | Potency (Tov112D)

CC[C@@H]1C(=O)O[C@]23C=C[C@@H]4C(C(=O)OC)=CO[C@H](O[C@@H]12)[C@@H]43
inactive: Potency (C33A) | Potency (CAOV3) | Potency (Es-2) | Potency (Hek293T) | Potency (OV90) | Potency (PA-1) | Potency (SKOV3) | Potency (Tov-21-G) | Potency (Tov112D)

CC(NC(=O)CC(=O)O)C(=O)Nc1ccccc1C(N)=O (configuration not stated)
inactive: Potency (C33A) | Potency (CAOV3) | Potency (Es-2) | Potency (HeLa) | Potency (Hek293T) | Potency (JEG-3) | Potency (OV90) | Potency (PA-1) | Potency (SKOV3) | Potency (Tov-21-G) | Potency (Tov112D)

COc1ccc(C2(O)c3c(ccc4c3OC(C)(CCC=C(C)C)C=C4)NC(=O)C2OC)cc1 (configuration not stated)
inactive: Potency (C33A) | Potency (CAOV3) | Potency (Es-2) | Potency (HeLa) | Potency (Hek293T) | Potency (JEG-3) | Potency (OV90) | Potency (PA-1) | Potency (Tov-21-G) | Potency (Tov112D)

COc1cc(C(CO)CO[C@@H]2O[C@H](CO)[C@@H](O)[C@H](O)[C@H]2O)ccc1O (some centres not stated)
inactive: Potency (C33A) | Potency (CAOV3) | Potency (Es-2) | Potency (HeLa) | Potency (Hek293T) | Potency (JEG-3) | Potency (OV90) | Potency (PA-1) | Potency (SKOV3) | Potency (Tov-21-G) | Potency (Tov112D)

COc1cc(/C=C/C(=O)O[C@H]2C[C@@H]3C(C(=O)O)=CO[C@@H](O[C@@H]4O[C@H](CO)[C@@H](O)[C@H](O)[C@H]4O)[C@@H]3[C@H]2C)ccc1O
inactive: Potency (C33A) | outcome (CASKI) | Potency (Es-2) | Potency (HeLa) | Potency (Hek293T) | Potency (JEG-3) | Potency (OV90) | Potency (PA-1) | Potency (SKOV3) | Potency (Tov-21-G) | Potency (Tov112D)

CC(=O)NC1CC(=O)C23C(=O)NC(Cc4c[nH]c5ccccc45)C2C(C)=C(C)C(O)C3/C=C/CC(C)/C=C(/C)C(O)C1O (configuration not stated)
inactive: Potency (C33A) | outcome (CASKI) | Potency (Es-2) | Potency (HeLa) | Potency (Hek293T) | Potency (JEG-3) | Potency (OV90) | Potency (PA-1) | Potency (SKOV3) | Potency (Tov-21-G) | Potency (Tov112D)

CCOC(=O)C(CCc1ccccc1)NC1CCCN2CCCC(C(=O)O)N2C1=O (configuration not stated)
inactive: Potency (C33A) | Potency (CAOV3) | Potency (Es-2) | Potency (HeLa) | Potency (Hek293T) | Potency (JEG-3) | Potency (OV90) | Potency (PA-1) | Potency (Tov-21-G) | Potency (Tov112D)

COc1ccc(-n2c(SCC#N)nc3sc4c(c3c2=O)CCCC4)cc1
inactive: Potency (C33A) | outcome (CASKI) | Potency (Es-2) | Potency (HeLa) | Potency (Hek293T) | Potency (JEG-3) | Potency (OV90) | Potency (PA-1) | Potency (SKOV3) | Potency (Tov-21-G) | Potency (Tov112D)

C=C1C(=O)OC2CC(COC(=O)C(C)C)=C(C(C)CCCOC(C)=O)[C@@H](OC(C)=O)C12 (some centres not stated)
inactive: Potency (C33A) | outcome (CASKI) | Potency (Es-2) | Potency (HeLa) | Potency (Hek293T) | Potency (JEG-3) | Potency (OV90) | Potency (PA-1) | Potency (SKOV3) | Potency (Tov-21-G) | Potency (Tov112D)

Cc1ccc(-c2c(-c3nn(C)c4ncnc(N5CC[C@H](N6CCCCC6)C5)c34)cnn2C)cc1
inactive: Potency (C33A) | outcome (CASKI) | Potency (Es-2) | Potency (HeLa) | Potency (Hek293T) | Potency (JEG-3) | Potency (OV90) | Potency (PA-1) | Potency (SKOV3) | Potency (Tov-21-G) | Potency (Tov112D)

COC(=O)C1C(O)CCC2CN3CCc4c([nH]c5ccccc45)C3CC21 (configuration not stated)
inactive: Potency (C33A) | Potency (CAOV3) | Potency (Es-2) | Potency (HeLa) | Potency (Hek293T) | Potency (JEG-3) | Potency (OV90) | Potency (PA-1) | Potency (SKOV3) | Potency (Tov-21-G) | Potency (Tov112D)

C/C(=C\C(=O)C[C@@]12C(=O)O[C@]3(C)CC[C@H]1C[C@H]23)C(N)=O
inactive: Potency (C33A) | outcome (CASKI) | Potency (Es-2) | Potency (HeLa) | Potency (Hek293T) | Potency (JEG-3) | Potency (OV90) | Potency (PA-1) | Potency (SKOV3) | Potency (Tov-21-G) | Potency (Tov112D)

OC[C@H]1O[C@@H](OCc2ccccc2)[C@H](O)[C@@H](O)[C@@H]1O
inactive: Potency (C33A) | outcome (CASKI) | Potency (Es-2) | Potency (HeLa) | Potency (Hek293T) | Potency (JEG-3) | Potency (OV90) | Potency (PA-1) | Potency (SKOV3) | Potency (Tov-21-G) | Potency (Tov112D)
